Rows were chosen to be rich in hits. Some 7.3% of all compounds tested hit in one or more screens of this group.
HCV inhibitor – HCV inhibition. Huh7.5.1 HCVcc-Cre infection, luciferase reporter, 44 h. AID 651820. Potency, µM (titrated, usually from 41.8 µM), for inactives: top-dose activity change, negative = inhibition, actives largely listed as inhibitors. 340,000 tested, 3.4% active; further: potency means the concentration at half of the fitted maximal effect
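HCVcc-Cre virus at an moi near 0.5 was added right after compound to cells cultured 4 h from seeding (1,000 cells/well). Luciferase activity was determined 44 h later, 15 min after substrate addition at RT.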
FMDV inh – antivirals against foot and mouth disease virus; FMDV antiviral cell-based qHTS; Potency, µM (titrated, usually from 57.9 µM), without a hit: at the highest dose activity change, negative = inhibition, hits mostly inhibitors; 410,000 tested, 1.2% active; AID 1159524; calls by dose curve; tested in HEK293T cells; further: read-out not given here; potency means the concentration at half of the fitted maximal effect; nearly all actives have a fitted effect of over 45% in size
AmpC inh no detg – inhibitors of E. coli AmpC beta-lactamase without detergent; AmpC nitrocefin hydrolysis, absorbance 480 nm, 0.0001% Triton; P00811; AID 485341; 330,000 tested, 0.52% active; Potency, µM (doses to about 57.1 µM), inactives show top-dose activity change, negative = inhibition, hits mostly inhibitors;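 further: potency means the concentration at half of the fitted maximal effect; plate controls were no compound for no effect and no enzyme for full effect; nearly all actives have a fitted effect of over 20% in size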
Target sequence (P00811 whole entry, looked up): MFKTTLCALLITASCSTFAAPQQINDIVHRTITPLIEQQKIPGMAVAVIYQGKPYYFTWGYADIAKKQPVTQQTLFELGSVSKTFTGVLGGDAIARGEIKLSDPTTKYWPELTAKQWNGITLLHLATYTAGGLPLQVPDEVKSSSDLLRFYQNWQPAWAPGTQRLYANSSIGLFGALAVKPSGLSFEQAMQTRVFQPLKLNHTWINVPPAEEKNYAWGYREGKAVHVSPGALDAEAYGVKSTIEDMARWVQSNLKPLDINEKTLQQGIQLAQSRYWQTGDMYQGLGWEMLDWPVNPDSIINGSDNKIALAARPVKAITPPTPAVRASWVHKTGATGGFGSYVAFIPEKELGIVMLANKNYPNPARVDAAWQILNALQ
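20 mM phosphate pH 7.0 + 0.01% (detergent screen) or 0.0001% Triton X-100; 5.3 nM AmpC reagent; cpd preinc 15 min RT; nitrocefin (800 uM stock) to start; A480 q20 s × 4 min; Activity was normalised to no-enzyme and no-compound control wells.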
HCMV inh – blocks human cytomegalovirus replication; HFF cells, HCMV-luciferase reporter, 72 h; active compounds read low; activity change, negative = inhibition, % at 57.5 µM; 410,000 tested, 4.5% active; AID 1259415; in the data active means activity change below about -60%; inconclusive means no clear call, values can overlap the other calls; inactive means above about -39%
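Two-dose cell screen: HFF monolayers treated with compounds and infected with luciferase-expressing HCMV at 1 PFU/cell, 72 h at 37C, then lysed for luciferase measurement.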
AmpC detergent – inhibitors of E. coli AmpC beta-lactamase with detergent | P00811 | AmpC hydrolysis of nitrocefin, absorbance 480 nm, 0.01% Triton | Potency, µM (doses to about 114 µM), inactives show at the top dose activity change, negative = inhibition, actives largely listed as inhibitors | 370,000 tested, 0.041% active | AID 485294;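 further: potency means the concentration at half of the fitted maximal effect; 0% = no-compound wells and -100% = no-enzyme wells; nearly all actives have a fitted effect of over 25% in size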
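20 mM phosphate pH 7.0 + 0.01% (detergent screen) or 0.0001% Triton X-100; 5.3 nM AmpC reagent; cpd preinc 15 min RT; nitrocefin (800 uM stock) to start; A480 q20 s × 4 min; Activity was normalised to no-enzyme and no-compound control wells.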
The depositor's hits bear a star; ? = inconclusive; nt = no result shown; ! = a repeat was not active; [ ] = remark or other dose. Unless noted, the call rests on the fitted dose curve; in most records, active means well fitted curve in the direction sought with a large enough effect; inconclusive means small, poorly fitted or top-dose-only effect, or another doubt; inactive means no such curve, though single readings can be large; an effect the other way counts as inactive or inconclusive. Unless noted, on the % scale 0 is the no-effect control and ±100 the full control effect.

SMILES | HCV inhibitor | FMDV inh | AmpC inh no detg | HCMV inh | AmpC detergent
CCc1ccc(S(=O)(=O)Nc2c(C)nn(C)c2C)cc1 | 13µM* | ? | -13% | -69* | -2%
O=C(O)CSc1nc2sc3c(c2c(=O)n1-c1ccccc1)CCC3 | -5% | 9% | -21% | -25 | -3%
COC(=O)c1ccc(COC(=O)c2[nH]c(C)c(C(C)=O)c2C)o1 | 2.2µM* | 13µM* | -5% | 33 | 5%
COc1sc(SC)cc1/C=N/NC(=O)c1ccncc1 | -2% | 9% | -8% | 12 | -5%
Cc1ccc(CNC(=O)CCCc2c[nH]c3ccccc23)cc1 | -13% | 19% | -15% | -14 | -5%
CCOC(=O)N1CCN(c2ncnc3c2[nH]c2ccc(OC)cc23)CC1 | -29% | ? | -17% | ? | ?
COc1ccc(CNCCC(c2ccc(F)cc2)c2ccc(OC(C)C)cc2)cc1OC (stereo not drawn) | ? | -1% | 84% | -97* | -2%
COCC1CCCN(Cc2ccc3c(c2)CN(C(=O)c2cn4ccc(C)cc4n2)CCO3)C1 (stereo not drawn) | nt | -4% | nt | nt | nt
CC1CCCCN1S(=O)(=O)c1cccc2cccnc12 (stereo not drawn) | 3% | 1% | -19% | -22 | -14%
CCSc1nc2sc3c(c2c(=O)n1-c1ccc(C)cc1)CCCC3 | nt | -22% | nt | -4 | 20%
COc1ccc([C@H]2Cc3cc(O)cc(O)c3C(=O)O2)cc1O | 13% | -3% | -22% | -102* | nt
COc1ccc(OC)c(CC2C(=O)Nc3ccc(Br)cc32)c1 (stereo not drawn) | nt | 13µM* | nt | -90* | 14%
CC(=O)Nc1ccc(S(=O)(=O)N[C@H]2CC[C@@]34CCCN3C(=O)CCC[C@H]4[C@H]2Cc2ccccc2)cc1 | nt | nt | nt | -8 | nt
OC1(c2cccc(C(F)(F)F)c2)CCN(c2ncnc3c2[nH]c2ccc(F)cc23)CC1 | 0.71µM* | ? | nt | -87* | 16%
Cc1ccc(C)c(Nc2nn3c(=O)c4ccc(C(=O)NCCC5=CCCCC5)cc4nc3s2)c1 | nt | ? | nt | -3 | 20%
CCOC(=O)c1c(CSc2ccc(C)cc2)n(C)c2cc(Br)c(O)c(CN(C)C)c12 | ? | ? | 142% | -63* | 0%
O=C(c1csnn1)N1CCC2(CC1)CCN(c1cccc(-c3ccccc3)c1)CC2 | nt | -28% | nt | nt | nt
OCCNCCCCSc1ccc(Cl)cc1 | 10µM* | -10% | -2% | -12 | -7%
CCN(CC)CCN1C(=O)/C(=C\c2ccc(Cl)c([N+](=O)[O-])c2)SC1=Nc1ccc(OC)cc1 | ? | 25µM* | 108% | -99* | -11%
Cc1ccc(C(=O)NCCc2nnc3n2CCN(Cc2ccnc4ccccc24)CC3)c(C)c1 | nt | -7% | nt | nt | nt
CCc1ccc(-n2nc(C)c3c2NC(=O)CSC3c2ccc(C(=O)OC)cc2)cc1 (stereo not drawn) | nt | ? | nt | -2 | 18%
CCOC(=O)Cc1csc(N/N=C/c2ccc(Cl)cc2)n1 | -12% | -29% | 24% | -23 | -9%
COc1cccc(-c2cc3c(c(OC)c2)OCCN(S(=O)(=O)c2ccccc2OC(F)(F)F)C3)n1 | nt | 7% | nt | nt | nt
O=C(NC(NC(=S)Nc1ccccc1Cl)C(Cl)(Cl)Cl)c1cccc(Cl)c1 (stereo not drawn) | ? | 0% | -25% | -99* | -10%
CC(C)C(=O)N1CCN(c2ccc(NC(=O)COc3ccccc3[N+](=O)[O-])cc2)CC1 | ? | 16µM* | 7% | ? | 5%
SMILES | HCV inhibitor | FMDV inh | AmpC inh no detg | HCMV inh | AmpC detergent
Cc1ccc(S(=O)(=O)N2CCOCC2)cc1NC(=O)CSc1nnc2cc(C)c3ccccc3n12 | ? | ? | 218% | -63* | 3%
CC(C)C(=O)NC(NC(=S)Nc1cccc2cccnc12)C(Cl)(Cl)Cl (stereo not drawn) | ? | -5% | 10µM* | -9 | -3%
CC(C)=CCC/C(C)=C/CNC(=O)C[C@H]1C[C@H](C(=O)N2CCOCC2)[C@@]2(CCC3CCCC3)c3[nH]c4cc(CCC(=O)N(C)C)ccc4c3CCN2C1=O | 11µM* | ? | 1% | -108* | nt
CC(N)c1csc(NC(=O)Nc2cccc(C(F)(F)F)c2)n1 (stereo not drawn) | nt | -16% | nt | -68* | nt
O=C(Cc1csc(NC(=O)Nc2ccc(Cl)cc2)n1)NC1CCCC1 | 7.1µM* | -10% | -31% | ? | -2%
O=C(Nc1ccc(Cl)cc1)Nc1nc(-c2ccccc2O)cs1 | ? | ? | -52% | -66* | 6%
CCOC(=O)c1ccccc1NC(=O)CSc1cccc[n+]1[O-] | 5% | -4% | 15% | 12 | ?
Cc1ccc2scc(N3CCN(c4ccccc4)CC3)c(=O)c2c1 | nt | 0% | nt | 14 | 17%
COc1ccccc1CCNC(=O)C(=O)NCC(c1ccco1)S(=O)(=O)c1ccccc1 (stereo not drawn) | nt | -28% | nt | -32 | 4%
Cc1ccc(CNC(=O)CCSCc2ccc(C)cc2)cc1 | -16% | 1% | -9% | -10 | ?
CS(=O)(=O)Nc1cccc(-c2nc(NCCN3CCOCC3)c3ccccc3n2)c1 | nt | 1% | nt | nt | nt
Cc1cc2c(Nc3ccc(O)cc3)ncnc2s1 | ? | 14% | -34% | -69* | 10%
Cc1cc(C)c(OCCCNCc2ccccc2)c(Br)c1 | ? | -26% | 0% | 35 | -7%
CN(C)C(=O)N1CCN(C(=O)c2ccco2)CC1 | 7% | 2% | 28µM* | -9 | -13%
c1cc(-c2nnc3sc(C4CCCCC4)nn23)ccn1 | -18% | -21% | -4% | -80* | -13%
Cc1ccc(S(=O)(=O)C2(C(=O)Nc3nccs3)CC2)cc1 | -5% | -22% | 2% | -79* | ?
Oc1ccc(NCc2ccc(OCc3ccccc3)cc2)cc1 | -23% | 24% | -35% | -63*! | -2%
CCOc1ccc(NC(=O)Cn2c(=O)n(CCc3ccccc3)c(=O)c3c4c(sc32)CCCC4)cc1 | nt | -5% | nt | -11 | 4%
CCOc1ccccc1NC(=O)C1CCN(S(=O)(=O)c2ccccc2)CC1 | nt | -13% | nt | -18 | 1%
CC1CCCC(NC(=S)Nc2ccc(SC(F)F)cc2)C1C (stereo not drawn) | 32µM* | -27% | -40% | ? | 4%
CCn1c2ccccc2c2cc(/C=N/O)ccc21 | 11µM* | -21% | -52% | -74* | -10%
S=C(c1cn(CCOc2ccccc2)c2ccccc12)N1CCCC1 | 11µM* | -18% | -37% | 1 | 0%
CCOC(=O)c1c(NC(=O)/C=C\C(=O)O)sc(C)c1-c1ccccc1 | 12% | ? | -22% | -17 | -1%
